Measurements published in PubChem BioAssay (Tox21).
Several values for one entry are separate records, joined by “and”; a condition that tells them apart may be missing. Equal values may be shown once. Results filed as inconclusive are left out. A call without a number means that no potency is given here. More than one record can exist for a structure, and the calls need not agree. Activity calls are given as the source filed them. Unless noted, calls follow the shape of the dose curve; as a rule, active = well fitted curve in the direction sought with a large enough effect in the repeat runs; inconclusive = weak or mixed curves; inactive = no such curve, though single readings can be large; an effect the other way counts as inactive or inconclusive.

Experiments:
[1] = qHTS assay to identify small molecule antagonists of the retinoid-related orphan receptor gamma (ROR-gamma) signaling pathway - cell viability counter screen (AID 1159520); conditions: Tet-on RORgamma CHO cells viability, ATP luminescence, 16 h; series mostly up to 92.4 µM; also: nearly all actives have a fitted effect of over 50% in size; also: potency is read from the fitted curve at half-maximal effect
Procedure, shortened: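 Tet-on ROR gamma CHO cells were given compounds for 2 hr, then doxycycline hyclate at 1 uM final, and incubated 16 hr at 37 C. Viability was measured as ATP content by CellTiter-Glo luminescence.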

[2] = qHTS assay for small molecule disruptors of the mitochondrial membrane potential (AID 720635); conditions: HepG2 mitochondrial membrane potential, Mito-MPS dye ratio; series mostly up to 83.2 µM; also: potency is read from the fitted curve at half-maximal effect
Procedure, shortened: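 HepG2 cells exposed to compound 1 hr at 37C, then Mito-MPS dye 30 min. Ratio read of aggregate (540/590 nm) versus monomer (490/535 nm) fluorescence.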

[3] = target: Glucocorticoid receptor (Homo sapiens) (UniProt P04150); test: qHTS assay to identify small molecule agonists of the glucocorticoid receptor (GR) signaling pathway (AID 720691; active = well fitted activation curve with a large enough effect in the signal ratio in the repeat runs, not every such curve was filed as active; the % refers to the signal ratio); conditions: GR-bla HeLa, beta-lactamase reporter ratio, 18 h; series mostly up to 62.4 µM
Chain of Glucocorticoid receptor (Homo sapiens) (P04150 whole entry, looked up): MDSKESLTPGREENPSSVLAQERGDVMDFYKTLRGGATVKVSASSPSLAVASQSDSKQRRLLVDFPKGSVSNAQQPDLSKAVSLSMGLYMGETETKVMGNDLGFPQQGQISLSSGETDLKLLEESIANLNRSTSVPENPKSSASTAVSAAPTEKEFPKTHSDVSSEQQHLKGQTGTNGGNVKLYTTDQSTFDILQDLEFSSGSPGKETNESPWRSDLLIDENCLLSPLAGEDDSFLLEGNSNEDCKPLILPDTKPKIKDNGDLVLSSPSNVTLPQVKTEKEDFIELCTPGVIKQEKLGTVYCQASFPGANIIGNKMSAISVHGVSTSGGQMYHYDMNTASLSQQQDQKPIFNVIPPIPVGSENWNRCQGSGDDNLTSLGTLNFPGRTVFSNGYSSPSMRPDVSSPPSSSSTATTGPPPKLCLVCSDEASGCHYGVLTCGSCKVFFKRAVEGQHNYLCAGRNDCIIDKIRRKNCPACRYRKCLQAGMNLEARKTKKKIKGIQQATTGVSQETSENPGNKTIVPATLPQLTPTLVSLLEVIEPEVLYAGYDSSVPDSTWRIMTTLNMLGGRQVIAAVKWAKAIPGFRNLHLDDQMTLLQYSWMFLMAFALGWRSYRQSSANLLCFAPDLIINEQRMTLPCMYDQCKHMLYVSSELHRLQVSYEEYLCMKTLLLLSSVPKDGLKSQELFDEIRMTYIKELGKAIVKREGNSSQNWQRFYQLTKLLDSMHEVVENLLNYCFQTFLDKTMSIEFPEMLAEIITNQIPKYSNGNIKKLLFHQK
Procedure, shortened: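 HeLa GR-bla reporter line; cells pre-incubated 4 h, compound in DMSO 18 h at 37 C; LiveBLAzer B/G FRET substrate 2 h RT; fluorescence intensity read-out.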

[4] = target: Androgen receptor (Homo sapiens) (UniProt P10275); test: qHTS assay to identify small molecule agonists of the androgen receptor (AR) signaling pathway using the MDA cell line (AID 743040; also: nearly all actives have a fitted effect of over 20% in size); conditions: MDA-kb2 AR-luc cells, MMTV luciferase, 16 h; series mostly up to 70.3 µM
Chain of Androgen receptor (Homo sapiens) (P10275 whole entry, looked up): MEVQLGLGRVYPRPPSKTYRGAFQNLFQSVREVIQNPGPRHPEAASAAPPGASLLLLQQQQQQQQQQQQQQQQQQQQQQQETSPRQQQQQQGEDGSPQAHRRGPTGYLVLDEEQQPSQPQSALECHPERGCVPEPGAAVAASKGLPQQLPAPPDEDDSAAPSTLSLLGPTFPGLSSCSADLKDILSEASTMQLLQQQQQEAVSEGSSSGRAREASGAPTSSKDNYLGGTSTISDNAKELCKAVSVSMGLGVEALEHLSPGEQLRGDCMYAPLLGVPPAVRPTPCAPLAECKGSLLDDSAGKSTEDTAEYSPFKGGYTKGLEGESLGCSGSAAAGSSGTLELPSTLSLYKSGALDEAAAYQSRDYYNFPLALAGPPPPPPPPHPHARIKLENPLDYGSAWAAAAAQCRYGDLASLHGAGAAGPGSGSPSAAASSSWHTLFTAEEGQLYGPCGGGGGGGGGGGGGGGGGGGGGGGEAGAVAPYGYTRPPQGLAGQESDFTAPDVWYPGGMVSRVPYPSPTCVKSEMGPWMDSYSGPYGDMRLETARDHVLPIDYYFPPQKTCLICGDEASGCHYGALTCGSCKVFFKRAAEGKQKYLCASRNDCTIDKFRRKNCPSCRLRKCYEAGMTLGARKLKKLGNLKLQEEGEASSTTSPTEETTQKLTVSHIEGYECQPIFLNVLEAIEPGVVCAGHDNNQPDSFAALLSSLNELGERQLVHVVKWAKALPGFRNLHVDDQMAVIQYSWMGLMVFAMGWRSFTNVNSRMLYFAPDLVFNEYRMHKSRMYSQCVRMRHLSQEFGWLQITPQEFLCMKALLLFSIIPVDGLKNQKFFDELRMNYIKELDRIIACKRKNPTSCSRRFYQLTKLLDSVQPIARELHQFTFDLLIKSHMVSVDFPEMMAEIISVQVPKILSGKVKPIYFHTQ
Procedure, shortened: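 Testing was done with the MDA-kb2 AR-luc line, a human breast carcinoma stably transfected with MMTV-luciferase containing AR and GR response elements. Cells were exposed 16 h at 37C before ONE-Glo luminescence detection.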

[5] = target: Vitamin D3 receptor (Homo sapiens) (UniProt P11473); test: qHTS assay to identify small molecule agonists of the vitamin D receptor (VDR) signaling pathway (AID 743222; calls by dose curve); conditions: HEK293T VDR-UAS-bla, beta-lactamase FRET ratio, 16 h; series mostly up to 63.5 µM
Chain of Vitamin D3 receptor (Homo sapiens) (P11473 whole entry, looked up): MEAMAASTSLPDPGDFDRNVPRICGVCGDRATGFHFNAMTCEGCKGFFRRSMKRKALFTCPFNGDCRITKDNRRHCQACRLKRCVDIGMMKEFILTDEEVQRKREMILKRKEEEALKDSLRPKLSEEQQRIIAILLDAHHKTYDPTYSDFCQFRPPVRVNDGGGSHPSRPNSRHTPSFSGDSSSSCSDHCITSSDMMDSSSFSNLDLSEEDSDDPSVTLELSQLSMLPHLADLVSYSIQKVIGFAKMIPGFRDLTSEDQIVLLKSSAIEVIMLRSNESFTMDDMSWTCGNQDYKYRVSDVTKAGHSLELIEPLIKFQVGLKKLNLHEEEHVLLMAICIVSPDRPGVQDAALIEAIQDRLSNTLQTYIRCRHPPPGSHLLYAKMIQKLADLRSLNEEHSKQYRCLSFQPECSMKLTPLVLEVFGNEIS
Procedure, shortened: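 Beta-lactamase reporter readout (LiveBLAzer B/G FRET, 2 h RT) in VDR-bla cells after 16 h compound treatment at 37C, 5% CO2; cells pre-incubated 4 h before pin transfer of DMSO solutions.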

[6] = target: Nuclear receptor ROR-gamma (Homo sapiens) (UniProt P51449); test: qHTS assay to identify small molecule antagonists of the retinoid-related orphan receptor gamma (ROR-gamma) signaling pathway (AID 1159521; also: nearly all actives have a fitted effect of over 50% in size; also: potency is read from the fitted curve at half-maximal effect); conditions: Tet-on RORgamma CHO cells, RORE-luciferase, 16 h; series mostly up to 92.4 µM
Procedure, shortened: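 Inducible-expression reporter assay: doxycycline (1 uM final) switched on RORγ in CHO cells bearing a ROR response element-luciferase construct, with test compounds present from 2 h beforehand. Decreased luminescence after 16 h defined antagonist activity.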

[7] = qHTS assay for small molecule activators of the heat shock response signaling pathway - cell viability counter screen (AID 743209); conditions: HSE-bla HeLa viability, CellTiter-Glo luminescence, 5 h; series mostly up to 62.6 µM; also: nearly all actives have a fitted effect of over 50% in size; also: potency is read from the fitted curve at half-maximal effect
Procedure, shortened: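 HSE-bla HeLa; 1500 cells/well; overnight 37 C, 5% CO2; compound 5 h 37 C; LiveBLAzer B/G substrate 2.5 h RT; CellTiter-Glo 30 min RT; luminescence.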

[8] = qHTS assay for small molecule activators of the heat shock response signaling pathway (AID 743210; active = well fitted activation curve with a large enough effect in the signal ratio in the repeat runs, with a control signal flat, not every such curve was filed as active; the % refers to the signal ratio; also: potency is read from the fitted curve at half-maximal effect;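 as to activation: HeLa cells with beta-lactamase reporter driven by heat shock elements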); conditions: HeLa HSE-bla reporter, beta-lactamase ratio, 5 h; series mostly up to 62.6 µM
Procedure, shortened: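 Following overnight attachment, HSE-bla HeLa cells received test compounds for 5 h at 37 C; beta-lactamase activity was then detected via FRET substrate fluorescence.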

[9] = qHTS assay to identify small molecule agonists of the vitamin D receptor (VDR) signaling pathway - cell viability counter screen (AID 743224); conditions: VDR-bla HEK293T viability, CellTiter-Glo luminescence, 16 h; series mostly up to 81.1 µM; also: potency is read from the fitted curve at half-maximal effect; nearly all actives have a fitted effect of over 50% in size
Procedure, shortened: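 Cytotoxicity counter screen: VDR-bla cells, 16 h compound exposure at 37C, 5% CO2; CellTiter-Glo luminescence, 30 min RT, same wells as bla read.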

[10] = qHTS assay to identify small molecule agonists of the retinoic acid receptor (RAR) signaling pathway (AID 1159553); conditions: C3RL4 RARE luciferase reporter, agonist, 6 h; series mostly up to 73.3 µM
Procedure, shortened: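 RARE-luc C3RL4 cells; overnight attachment 37 C/5% CO2; compound (DMSO) 6 hr; luciferase reagent, 30 min RT; luminescence read-out.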

[11] = target: Glucocorticoid receptor (Homo sapiens) (UniProt P04150); test: qHTS assay to identify small molecule antagonists of the glucocorticoid receptor (GR) signaling pathway (AID 720692; active = well fitted inhibition curve with a large enough effect in the signal ratio in the repeat runs, not every such curve was filed as active; the % refers to the signal ratio; also: potency is read from the fitted curve at half-maximal effect); conditions: GR-bla HeLa, beta-lactamase FRET ratio, dexamethasone-stimulated, 18 h; series mostly up to 58.5 µM
Procedure, shortened: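 Read-out: beta-lactamase FRET substrate fluorescence, 2 h at room temperature, in HeLa cells stably carrying a GRE-driven bla reporter. Compounds were co-incubated with 5 nM dexamethasone agonist (final) for 18 h at 37 C.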

[12] = target: Estrogen receptor (Homo sapiens) (UniProt P03372); test: qHTS assay to identify small molecule agonists of the estrogen receptor alpha (ER-alpha) signaling pathway using the BG1 cell line (AID 743079); conditions: BG1Luc4E2 cells, ERE-luciferase agonist, 22 h; series mostly up to 70.3 µM; also: nearly all actives have a fitted effect of over 20% in size; also: potency is read from the fitted curve at half-maximal effect
Chain of Estrogen receptor (Homo sapiens) (P03372 whole entry, looked up): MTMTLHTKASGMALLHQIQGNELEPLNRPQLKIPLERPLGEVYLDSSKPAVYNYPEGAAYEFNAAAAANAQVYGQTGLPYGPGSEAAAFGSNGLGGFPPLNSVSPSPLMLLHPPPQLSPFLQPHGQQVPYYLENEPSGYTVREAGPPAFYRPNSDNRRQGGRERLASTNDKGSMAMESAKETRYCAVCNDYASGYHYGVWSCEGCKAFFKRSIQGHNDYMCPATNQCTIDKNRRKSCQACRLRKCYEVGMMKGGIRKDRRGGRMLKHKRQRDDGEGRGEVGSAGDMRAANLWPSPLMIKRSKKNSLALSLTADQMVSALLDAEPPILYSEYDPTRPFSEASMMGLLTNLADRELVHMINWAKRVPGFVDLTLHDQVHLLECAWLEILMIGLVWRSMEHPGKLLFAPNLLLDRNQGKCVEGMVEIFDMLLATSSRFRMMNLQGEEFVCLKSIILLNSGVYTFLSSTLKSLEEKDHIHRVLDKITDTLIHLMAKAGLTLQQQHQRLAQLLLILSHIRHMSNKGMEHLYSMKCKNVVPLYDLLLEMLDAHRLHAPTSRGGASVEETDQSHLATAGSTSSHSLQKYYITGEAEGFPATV

[13] = qHTS assay to identify small molecule antagonists of the peroxisome proliferator-activated receptor delta (PPARd) signaling pathway - cell viability counter screen (AID 743213); conditions: PPARd-bla HEK293H viability, CellTiter-Glo luminescence, 17 h; series mostly up to 62 µM; also: nearly all actives have a fitted effect of over 50% in size; also: potency is read from the fitted curve at half-maximal effect
Procedure, shortened: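 Agonist-stimulated (L165041, 300 nM final) HEK293H PPARd UAS-bla cells are exposed to compounds for 17 h at 37 C, and ATP-based luminescence (CellTiter-Glo) from the same wells reports cytotoxicity.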

[14] = qHTS assay to identify small molecule agonists of the farnesoid-X-receptor (FXR) signaling pathway - cell viability counter screen (AID 743218); conditions: FXR-bla HEK293T viability, CellTiter-Glo luminescence, 16 h; series mostly up to 62.6 µM; also: nearly all actives have a fitted effect of over 45% in size; also: potency is read from the fitted curve at half-maximal effect
Procedure, shortened: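 Luminescence from CellTiter-Glo, read after 30 min at RT, reports viability of GeneBLAzer FXR-UAS-bla HEK 293T cells treated 16 h with compounds in the wells used for the beta-lactamase reporter.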

[15] = qHTS assay to identify small molecule antagonists of the vitamin D receptor (VDR) signaling pathway - cell viability counter screen (AID 743225); conditions: VDR-bla HEK293T viability, CellTiter-Glo luminescence, 16 h; series mostly up to 61 µM; also: nearly all actives have a fitted effect of over 50% in size; also: potency is read from the fitted curve at half-maximal effect
Procedure, shortened: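 Same-well multiplex: following 16 h treatment of HEK 293T cells carrying a UAS-driven beta-lactamase reporter with compound and agonist (3 nM final), and a 2 h FRET substrate step, CellTiter-Glo was added and luminescence read after 30 min.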

[16] = qHTS assay to identify small molecule phospholipidosis (PLD) inducers (AID 1259344; active = well fitted curve in the direction sought with a large enough effect; an effect the other way counts as inactive or inconclusive; also: potency is read from the fitted curve at half-maximal effect); conditions: HepG2 phospholipidosis, LipidTOX Red imaging, 24 h; series mostly up to 38.3 µM
Procedure, shortened: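 Image-based: LipidTOX Red pit count/intensity per well and per cell; HepG2, 24 h compound at 37 C, PFA fixation, Hoechst counterstain.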

[17] = qHTS assay for small molecule agonists of the p53 signaling pathway - cell viability (AID 651633; calls by dose curve; also: nearly all actives have a fitted effect of over 30% in size; also: potency is read from the fitted curve at half-maximal effect); conditions: p53RE-bla HCT-116 viability, ATP luminescence, 16 h; series mostly up to 83.3 µM
Procedure, shortened: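 p53RE-bla cells were treated with compound for 16 hours at 37 C. Cytotoxicity was then measured as CellTiter-Glo luminescence after 30 min at room temperature.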

[18] = qHTS assay for small molecule agonists of the antioxidant response element (ARE) signaling pathway - cell viability counter screen (AID 743203; calls by dose curve; also: nearly all actives have a fitted effect of over 55% in size; also: potency is read from the fitted curve at half-maximal effect); conditions: ARE-bla HepG2 viability, CellTiter-Glo luminescence, 16 h; series mostly up to 73.3 µM
Procedure, shortened: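 Luminescence read-out (CellTiter-Glo, 30 min at room temperature) measured cell viability in the same wells as the ARE beta-lactamase reporter. HepG2 ARE-bla cells were treated with compounds for 16 hrs at 37C/5% CO2.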

[19] = qHTS assay to identify small molecule agonists of the hypoxia (HIF-1) signaling pathway (AID 1224846; active = well fitted activation curve with a large enough effect in the signal ratio in the repeat runs, not every such curve was filed as active; the % refers to the signal ratio); conditions: HRE-bla ME-180 cells, beta-lactamase ratio, 17 h; series mostly up to 76.8 µM
Procedure, shortened: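 Beta-lactamase FRET read-out (CCF4-AM substrate) from ME-180 cells carrying an HRE-driven bla reporter, after 17 hrs compound exposure at 37C/5% CO2. Cells were seeded at 2,000 per well in 0.5% dialyzed FBS medium and preincubated 5 hrs.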

[20] = target: Estrogen receptor beta (Homo sapiens) (UniProt Q92731); test: qHTS assay to identify small molecule antagonists of the estrogen receptor beta (ER-beta) signaling pathway (AID 1259378; active = well fitted inhibition curve with a large enough effect in the signal ratio in the repeat runs, not every such curve was filed as active; the % refers to the signal ratio; also: potency is read from the fitted curve at half-maximal effect); conditions: ER-beta-UAS-bla HEK293T, beta-lactamase FRET ratio, 16 h; series mostly up to 92.4 µM
Chain of Estrogen receptor beta (Homo sapiens) (Q92731 whole entry, looked up): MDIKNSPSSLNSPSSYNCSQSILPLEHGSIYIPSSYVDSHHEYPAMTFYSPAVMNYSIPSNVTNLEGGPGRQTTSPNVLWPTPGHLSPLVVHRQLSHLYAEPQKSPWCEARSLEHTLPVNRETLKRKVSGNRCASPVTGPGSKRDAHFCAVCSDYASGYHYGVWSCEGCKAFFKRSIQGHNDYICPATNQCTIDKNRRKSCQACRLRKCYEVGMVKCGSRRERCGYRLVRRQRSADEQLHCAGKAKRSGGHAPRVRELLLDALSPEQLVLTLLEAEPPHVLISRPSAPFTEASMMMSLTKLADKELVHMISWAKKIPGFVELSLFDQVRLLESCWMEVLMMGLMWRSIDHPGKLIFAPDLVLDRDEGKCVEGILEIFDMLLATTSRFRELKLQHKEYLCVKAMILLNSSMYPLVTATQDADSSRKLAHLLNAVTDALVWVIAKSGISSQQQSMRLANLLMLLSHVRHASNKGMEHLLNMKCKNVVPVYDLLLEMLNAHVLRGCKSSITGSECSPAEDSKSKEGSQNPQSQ
Procedure, shortened: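 ER-beta-UAS-bla HEK293T cells in 2% charcoal-stripped FBS medium treated with compound plus 1nM final 17-beta-estradiol for 16 hr at 37C. Beta-lactamase reporter read by FRET substrate fluorescence after 2 hours at room temperature.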

O=S(=O)(C(Cl)(Cl)Cl)C(Cl)(Cl)Cl
Potency [1]: 17.2 µM (active)

Nc1ccc([N+](=O)[O-])cc1
Potency [2]: 1.37 µM (active)
Potency [3]: inactive
Potency [4]: inactive
outcome [5]: inactive
Potency [6]: inactive

CO/C=C(/C(=O)OC)c1ccccc1Oc1cc(Oc2ccccc2C#N)ncn1
Potency [4]: inactive
Potency [7]: inactive
Potency [8]: inactive
Potency [9]: 5.22 µM (active)
Potency [6]: 0.581 µM (active)
outcome [10]: inactive

ClC1=C(Cl)C(Cl)(Cl)C(Cl)=C1Cl
Potency [8]: 52.9 µM (active)

Cc1ccc2nc3sc(=O)sc3nc2c1
activity, negative = cytotoxicity [1]: -10.1% [at 19 µM] (inactive)

O=C1C(I)=CC(=C(c2cc(I)c(O)c(I)c2)c2ccccc2C(=O)O)C=C1I
Potency [2]: 8.41 µM (active) and 4.22 µM (active)
Potency [11]: 16.9 µM (active) and 8.49 µM (active)
Potency [12]: inactive
Potency [8]: inactive
Potency [13]: inactive
Potency [14]: inactive
outcome [5]: inactive
Potency [15]: inactive
Potency [1]: inactive
outcome [10]: inactive
Potency [16]: inactive

Cc1nnc2n1-c1sc(CCc3ccc(CC(C)C)cc3)cc1C(c1ccccc1Cl)=NC2C (configuration not stated)
Potency [17]: 23.7 µM (active)
Potency [7]: 29.8 µM (active)
Potency [14]: 33.5 µM (active)
Potency [15]: 23.9 µM (active)
Potency [6]: 29.8 µM (active)
Potency [16]: inactive

Cc1cc(C(C)(C)c2ccc(O)c(C)c2)ccc1O
Potency [2]: 6.53 µM (active)
Potency [11]: 13.1 µM (active)
Potency [4]: inactive
Potency [18]: 46.2 µM (active)
Potency [8]: inactive
outcome [5]: inactive
Potency [9]: 33 µM (active)

ClC(Cl)=C(c1ccc(Cl)cc1)c1ccccc1Cl
Potency [1]: inactive
outcome [19]: inactive
Potency [20]: 6.86 µM (active)

COc1ccc(C(c2ccc(OC)cc2)C(Cl)(Cl)Cl)cc1
Potency [3]: inactive
Potency [11]: 34.5 µM (active)
Potency [12]: 4.97 µM (active)
Potency [6]: 48.3 µM (active)
outcome [10]: inactive
Potency [16]: 31.6 µM (active)

Nc1ccc(Cl)cc1[N+](=O)[O-]
Potency [8]: inactive

O=C(c1ccccc1)C(Cl)Cl
Potency [6]: 27.3 µM (active)

Cc1ccc(N(SC(F)(Cl)Cl)S(=O)(=O)N(C)C)cc1
Potency [4]: inactive
Potency [18]: 7.7 µM (active)
Potency [13]: 13.8 µM (active)
Potency [14]: 13.8 µM (active)
Potency [9]: 7.76 µM (active)
Potency [1]: 6.11 µM (active)
Potency [20]: 13.7 µM (active)

OCC(c1ccc(Cl)cc1)c1ccc(Cl)cc1
Potency [7]: inactive
Potency [14]: inactive
outcome [5]: inactive
Potency [15]: 54.9 µM (active)
outcome [19]: inactive

CC(c1ccccc1)(c1ccc(O)cc1)c1ccc(O)cc1
Potency [6]: 48.6 µM (active)

Cc1cc(C)c(C(=O)P(=O)(c2ccccc2)c2ccccc2)c(C)c1
Potency [6]: 61.1 µM (active)

N#Cc1cc([N+](=O)[O-])ccc1N
Potency [1]: inactive
outcome [19]: inactive
Potency [20]: inactive

CCOC(=O)C(O)(c1ccc(Cl)cc1)c1ccc(Cl)cc1
Potency [17]: 15.5 µM (active)
Potency [2]: 4.37 µM (active) and 24.3 µM (active)
Potency [4]: inactive
Potency [18]: 24.6 µM (active)
Potency [7]: 7.84 µM (active) and inactive
Potency [8]: inactive
Potency [13]: 22.1 µM (active)
Potency [14]: 24.8 µM (active) and inactive
outcome [5]: inactive
Potency [9]: 7.84 µM (active) and 43.6 µM (active)
Potency [15]: 11.1 µM (active) and 38.9 µM (active)
outcome [19]: inactive
Potency [20]: 30.9 µM (active) and 54.5 µM (active)

COc1cc(OC)c(OC)cc1C=O
Potency [17]: inactive
Potency [3]: inactive
Potency [4]: inactive
Potency [12]: inactive
Potency [18]: inactive
Potency [13]: inactive
Potency [6]: inactive
Potency [20]: inactive
